Measured values published in PubChem BioAssay (NCI).
The panel holds about 79,000 compounds, 15% with a hit somewhere; the sample as a whole holds those more often. A number with no mark means an inactive call. Activity calls are given as the source filed them. No stated cut-off is given here; in the data, active means growth inhibition above about 70%; inactive means the rest.

Legend:
[1] = NCI Yeast Anticancer Drug Screen. Data for the rad50 strain (AID 155);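 further: 0% = growth of vehicle-only cultures of the same strain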; details: S. cerevisiae rad50 strain growth inhibition, stronger effect = higher value
Method in brief: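 Genetically altered yeast (DNA repair pathway); compound treatment; growth inhibition vs vehicle ctrl.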

[2] = NCI Yeast Anticancer Drug Screen. Data for the mec2-1 strain (AID 157); details: S. cerevisiae mec2-1 strain, stronger effect = higher value
Method in brief: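 Growth inhibition is read against vehicle-treated controls after compound exposure of the mec2-1 yeast strain, which is defective in DNA damage repair or cell cycle control.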

[3] = NCI Yeast Anticancer Drug Screen. Data for the sgs1 mgt1 strain (AID 161);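 further: 0% = growth of cultures given vehicle only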; details: S. cerevisiae sgs1 mgt1 strain, stronger effect = higher value
Method in brief: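 This yeast growth screen uses a strain with defined DNA-repair lesions; compound-treated growth is compared with vehicle-treated growth.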

[4] = NCI Yeast Anticancer Drug Screen. Data for the cln2 rad14 strain (AID 165);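 further: 0% = growth equal to vehicle treated cultures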; details: S. cerevisiae cln2 rad14 strain, stronger effect = higher value
Method in brief: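 Growth inhibition, relative to vehicle-treated controls, is the read-out. The test organism is a yeast strain with defined genetic alterations, cln2 rad14.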

[5] = NCI Yeast Anticancer Drug Screen. Data for the bub3 strain (AID 167); details: S. cerevisiae bub3 mutant strain, stronger effect = higher value
Method in brief: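 Yeast carrying a defined mutation is treated with each compound, and growth is compared with that of vehicle-exposed cells to give inhibition.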

[6] = NCI Yeast Anticancer Drug Screen. Data for the mlh1 rad18 strain (AID 175); details: S. cerevisiae mlh1 rad18 strain growth inhibition, stronger effect = higher value
Method in brief: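 Cells of a genetically altered yeast strain, deficient in DNA damage repair, were treated with compound. Their growth was then compared with that of vehicle-treated cultures to give inhibition.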

[7] = at 5.0 µM (retest, dose inferred, filed as 0.5)
[8] = at 50.0 µM (retest, dose inferred, filed as 5.0)

Row | Compound | growth inhibition [1, 7] | growth inhibition [1, 8] | growth inhibition ([1]; at 50.0 µM) | growth inhibition [2, 7] | growth inhibition [2, 8] | growth inhibition ([2]; at 50.0 µM) | growth inhibition [3, 7] | growth inhibition [3, 8] | growth inhibition ([3]; at 50.0 µM) | growth inhibition [4, 7] | growth inhibition [4, 8] | growth inhibition ([4]; at 50.0 µM) | growth inhibition [5, 7] | growth inhibition [5, 8] | growth inhibition ([5]; at 50.0 µM) | growth inhibition [6, 7] | growth inhibition [6, 8] | growth inhibition ([6]; at 50.0 µM)
1 | Nc1ncnc2nc[nH]c12.[Ag] | 98% (active) | 99% (active) | 99.3% (active) | 99% (active) | 100% (active) | 99.7% (active) | 97% (active) | 99% (active) | 99.7% (active) | 99% (active) | 99% (active) | 98.5% (active) | 99% (active) | 99% (active) | 99.5% (active) | 97% (active) | 99% (active) | 99.7% (active)
2 | N#CSCCSCc1ccc(Cl)cc1 | 4% | 99% (active) | 99.2% (active) | 25% | 99% (active) | 99.5% (active) | 7% | 99% (active) | 99.4% (active) | -6% | 99% (active) | 98.9% (active) | -6% | 99% (active) | 99.5% (active) | 6% | 99% (active) | 99.3% (active)
3 | c1ccc(-c2nc3nc4ccccc4nc3nc2-c2ccccn2)nc1 | -8% | 84% (active) | 24.9% | 4% | 92% (active) | 0.9% | 8% | 87% (active) | 20.6% | -5% | 85% (active) | -19.1% | -4% | 98% (active) | 50.6% | 14% | 98% (active) | 22.8%
4 | O=C(O)c1ccccc1N=N/C(=N\Nc1cc(S(=O)(=O)O)ccc1O)c1ccccc1 | -7% | 85% (active) | 48.4% | -5% | 49% | 20.5% | -3% | 95% (active) | 46.5% | -3% | 47% | -32% | 1% | 97% (active) | 38.8% | -4% | 74% (active) | 44.5%
5 | CCC(=S)N(C)O | 95% (active) | 96% (active) | 66.5% | 99% (active) | 98% (active) | 50.9% | 100% (active) | 98% (active) | 69% | 98% (active) | 91% (active) | 45.1% | 100% (active) | 97% (active) | 52% | 98% (active) | 97% (active) | 86.2% (active)
6 | O=C1/C(=C/c2ccccc2)CCC/C1=C\c1ccc(O)c(CN2CCCCC2)c1 | 25% | 42% | -4.05% | 16% | 27% | 1.95% | 26% | 47% | 88.8% (active) | 18% | 12% | 74.9% (active) | 21% | 32% | 82.2% (active) | 25% | 44% | 90.8% (active)
7 | Clc1ccc(CN2COc3c(ccc4ccccc34)C2)cc1 | 10% | 78% (active) | 88.8% (active) | 3% | 43% | 59.8% | 13% | 97% (active) | 83.2% (active) | 0% | 85% (active) | 61.1% | -4% | 96% (active) | 89.9% (active) | 1% | 96% (active) | 59%
8 | O=C1NC(=O)C(c2ccccc2)(c2ccccc2)C2CC3c4[nH]c5ccccc5c4CCN3CC12 (stereo not given) | 5% | 61% | 64.5% | 6% | 63% | 59.1% | 5% | 65% | 56% | 6% | 66% | 46.6% | 6% | 51% | 37.5% | 1% | 60% | 73.8% (active)
9 | COC(=O)c1c2c(cc3c1CC1(Cc4cc5c(c(C)c4C1)CCC5)C3)CCC2 (stereo not given) | 15% | 12% | -32.5% | 6% | 5% | -46.4% | 9% | 12% | -31.9% | -4% | 13% | -11.1% | 14% | 10% | -13.1% | 12% | 11% | -22.9%
10 | Cc1nc(N)sc1N=Nc1ccc(Cl)cc1 | -16% | 55% | 78% (active) | 7% | 62% | 50% | -5% | 62% | 57.2% | 5% | 24% | 66.7% | 10% | 52% | 81.8% (active) | 21% | 77% (active) | 84.5% (active)
